Experimental data reported in PubChem BioAssay (NCATS).
Inconclusive results are not listed. Entries that show only a call come without a potency. Active and inactive are the calls of the source. The call rests on the fitted dose curve; in most records, active means well fitted curve in the direction sought with a large enough effect; inconclusive means small, poorly fitted or top-dose-only effect, or another doubt; inactive means no such curve, though single readings can be large; an effect the other way counts as inactive or inconclusive.

How the values were obtained:
[1] = target: Rap guanine nucleotide exchange factor 3 (Homo sapiens) (UniProt O95398); assay: Confirmatory qHTS for agonist of cAMP-regulated guanine nucleotide exchange factor 3 (EPAC1) (AID 1645881);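 further: EPAC1 catalysed release of BODIPY-GDP from Rap1B seen as fluorescence loss; nearly all actives have a fitted effect of over 75% in size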
Sequence of Rap guanine nucleotide exchange factor 3 (Homo sapiens) (O95398 whole entry, looked up): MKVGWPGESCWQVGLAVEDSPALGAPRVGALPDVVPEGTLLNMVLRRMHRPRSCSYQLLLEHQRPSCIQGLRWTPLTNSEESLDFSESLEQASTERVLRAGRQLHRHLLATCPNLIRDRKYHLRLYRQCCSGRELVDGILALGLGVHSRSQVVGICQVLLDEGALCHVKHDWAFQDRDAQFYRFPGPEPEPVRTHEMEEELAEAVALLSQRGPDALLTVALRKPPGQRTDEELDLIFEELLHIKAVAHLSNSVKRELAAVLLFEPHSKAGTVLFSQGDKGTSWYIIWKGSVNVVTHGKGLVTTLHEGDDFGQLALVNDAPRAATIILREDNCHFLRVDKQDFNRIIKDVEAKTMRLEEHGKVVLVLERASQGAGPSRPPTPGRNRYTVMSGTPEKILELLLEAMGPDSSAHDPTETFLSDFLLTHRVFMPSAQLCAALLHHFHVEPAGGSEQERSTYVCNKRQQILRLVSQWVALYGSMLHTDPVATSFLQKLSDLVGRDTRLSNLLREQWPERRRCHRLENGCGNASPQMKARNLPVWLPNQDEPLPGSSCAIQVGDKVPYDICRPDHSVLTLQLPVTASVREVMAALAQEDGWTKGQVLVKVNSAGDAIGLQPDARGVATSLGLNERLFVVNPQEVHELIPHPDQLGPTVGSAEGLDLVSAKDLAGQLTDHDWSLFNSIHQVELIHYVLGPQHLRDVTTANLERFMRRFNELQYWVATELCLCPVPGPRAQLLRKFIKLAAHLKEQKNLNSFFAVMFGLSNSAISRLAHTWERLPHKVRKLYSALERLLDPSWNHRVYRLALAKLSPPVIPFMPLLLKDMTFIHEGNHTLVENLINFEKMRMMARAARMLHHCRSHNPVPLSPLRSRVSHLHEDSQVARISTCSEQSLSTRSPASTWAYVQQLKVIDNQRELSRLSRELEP

[2] = target: Rap guanine nucleotide exchange factor 4 (Homo sapiens) (UniProt Q8WZA2); assay: Confirmatory qHTS for antagonist of cAMP-regulated guanine nucleotide exchange factor 4 (EPAC2) (AID 1645885); further: nearly all actives have a fitted effect of over 25% in size
Sequence of Rap guanine nucleotide exchange factor 4 (Homo sapiens) (Q8WZA2 whole entry, looked up): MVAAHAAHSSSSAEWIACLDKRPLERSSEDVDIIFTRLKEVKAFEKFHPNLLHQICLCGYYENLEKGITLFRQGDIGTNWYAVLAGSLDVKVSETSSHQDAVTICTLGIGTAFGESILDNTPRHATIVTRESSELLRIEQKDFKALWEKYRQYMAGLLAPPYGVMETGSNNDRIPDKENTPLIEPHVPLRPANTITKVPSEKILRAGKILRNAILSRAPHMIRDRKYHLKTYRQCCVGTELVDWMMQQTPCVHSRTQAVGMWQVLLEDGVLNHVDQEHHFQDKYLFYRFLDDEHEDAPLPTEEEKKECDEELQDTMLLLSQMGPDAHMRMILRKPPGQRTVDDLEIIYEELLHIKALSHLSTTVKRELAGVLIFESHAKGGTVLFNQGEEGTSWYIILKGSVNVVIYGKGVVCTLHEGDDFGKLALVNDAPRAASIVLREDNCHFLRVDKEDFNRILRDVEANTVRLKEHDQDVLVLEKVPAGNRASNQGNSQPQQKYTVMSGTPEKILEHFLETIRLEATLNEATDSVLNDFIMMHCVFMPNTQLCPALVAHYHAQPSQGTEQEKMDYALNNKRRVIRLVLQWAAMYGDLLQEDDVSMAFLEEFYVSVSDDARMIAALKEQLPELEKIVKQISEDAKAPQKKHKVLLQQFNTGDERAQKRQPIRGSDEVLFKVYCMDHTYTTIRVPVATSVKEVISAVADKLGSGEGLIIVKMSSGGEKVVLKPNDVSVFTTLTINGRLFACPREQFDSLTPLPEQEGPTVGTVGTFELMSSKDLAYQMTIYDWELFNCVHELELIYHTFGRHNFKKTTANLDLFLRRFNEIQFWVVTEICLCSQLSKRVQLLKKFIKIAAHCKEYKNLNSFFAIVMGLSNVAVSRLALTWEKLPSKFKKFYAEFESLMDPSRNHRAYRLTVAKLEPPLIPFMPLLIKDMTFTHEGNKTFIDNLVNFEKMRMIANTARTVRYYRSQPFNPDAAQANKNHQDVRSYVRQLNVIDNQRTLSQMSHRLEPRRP

[3] = target: Rap guanine nucleotide exchange factor 3 (Homo sapiens) (UniProt O95398); assay: Counterscreen qHTS for antagonist of cAMP-regulated guanine nucleotide exchange factor 3 (EPAC1) (AID 1645888);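 further: fluorescence loss as bound BODIPY-GDP is released from Rap1B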
Outline: (§1)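 Measured: fluorescence of BODIPY-GDP bound to Rap1B, which falls as exchange proceeds. Conditions include 50 uM competing GDP, 5 and 30 min reads, and a later cAMP challenge for antagonist detection.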

[4] = target: Catechol O-methyltransferase (Homo sapiens) (UniProt P21964); assay: Confirmatory Screen for Target Class Profiling of Small Molecule Inhibitors of Methyltransferases (AID 1745852); conditions: MTase-Glo luminescence, SAH detection, recombinant enzyme; measured here: COMT max response; stronger effect = lower value
Sequence of Catechol O-methyltransferase (Homo sapiens) (P21964 whole entry, looked up): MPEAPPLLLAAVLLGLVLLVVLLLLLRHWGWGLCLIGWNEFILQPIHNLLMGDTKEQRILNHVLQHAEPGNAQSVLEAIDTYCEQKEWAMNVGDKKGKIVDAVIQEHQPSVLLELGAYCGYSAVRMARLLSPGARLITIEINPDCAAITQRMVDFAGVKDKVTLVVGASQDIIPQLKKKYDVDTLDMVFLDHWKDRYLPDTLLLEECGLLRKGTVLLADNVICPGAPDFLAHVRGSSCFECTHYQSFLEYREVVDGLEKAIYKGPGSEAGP

[5] = target: Guanidinoacetate N-methyltransferase (Homo sapiens) (UniProt Q14353); assay: as above; conditions: MTase-Glo luminescence, SAH detection, recombinant enzyme; activity change, negative = inhibition: at 85.7 µM (top of the series) unless noted
[6] = target: Nicotinamide N-methyltransferase (Homo sapiens) (UniProt P40261); assay: as above; conditions: MTase-Glo luminescence, SAH detection, recombinant enzyme; measured here: NNMT max response; stronger effect = lower value
Sequence of Nicotinamide N-methyltransferase (Homo sapiens) (P40261 whole entry, looked up): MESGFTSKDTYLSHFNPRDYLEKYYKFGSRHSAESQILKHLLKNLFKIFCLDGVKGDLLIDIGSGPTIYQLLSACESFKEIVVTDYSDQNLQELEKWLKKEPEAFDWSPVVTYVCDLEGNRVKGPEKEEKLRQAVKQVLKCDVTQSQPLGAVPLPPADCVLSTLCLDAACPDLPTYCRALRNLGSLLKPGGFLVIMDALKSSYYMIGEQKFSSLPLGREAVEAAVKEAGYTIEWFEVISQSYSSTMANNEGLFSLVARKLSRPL

[7] = target: Phenylethanolamine N-methyltransferase (Homo sapiens) (UniProt P11086); assay: as above; conditions: MTase-Glo luminescence, SAH detection, recombinant enzyme; measured here: PNMT max response; stronger effect = lower value
Sequence of Phenylethanolamine N-methyltransferase (Homo sapiens) (P11086 whole entry, looked up): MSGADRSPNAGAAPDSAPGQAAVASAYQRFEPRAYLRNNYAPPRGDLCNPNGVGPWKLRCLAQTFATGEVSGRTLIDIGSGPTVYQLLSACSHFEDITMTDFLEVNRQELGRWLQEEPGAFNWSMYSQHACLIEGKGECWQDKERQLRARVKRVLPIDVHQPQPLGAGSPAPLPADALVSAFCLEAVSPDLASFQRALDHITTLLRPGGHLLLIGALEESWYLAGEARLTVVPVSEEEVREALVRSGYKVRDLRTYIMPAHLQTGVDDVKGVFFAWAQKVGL

[8] = target: Tyrosyl-DNA phosphodiesterase 1 (Homo sapiens) (UniProt Q9NUW8); assay: Confirmation Assay for Inhibitors of Tyrosyl-DNA Phosphodiesterase (TDP1) (AID 489007); conditions: recombinant human TDP1 enzymatic activity, dose-response; further: potency means the concentration at half of the fitted maximal effect; nearly all actives have a fitted effect of over 40% in size
Sequence of Tyrosyl-DNA phosphodiesterase 1 (Homo sapiens) (Q9NUW8 whole entry, looked up): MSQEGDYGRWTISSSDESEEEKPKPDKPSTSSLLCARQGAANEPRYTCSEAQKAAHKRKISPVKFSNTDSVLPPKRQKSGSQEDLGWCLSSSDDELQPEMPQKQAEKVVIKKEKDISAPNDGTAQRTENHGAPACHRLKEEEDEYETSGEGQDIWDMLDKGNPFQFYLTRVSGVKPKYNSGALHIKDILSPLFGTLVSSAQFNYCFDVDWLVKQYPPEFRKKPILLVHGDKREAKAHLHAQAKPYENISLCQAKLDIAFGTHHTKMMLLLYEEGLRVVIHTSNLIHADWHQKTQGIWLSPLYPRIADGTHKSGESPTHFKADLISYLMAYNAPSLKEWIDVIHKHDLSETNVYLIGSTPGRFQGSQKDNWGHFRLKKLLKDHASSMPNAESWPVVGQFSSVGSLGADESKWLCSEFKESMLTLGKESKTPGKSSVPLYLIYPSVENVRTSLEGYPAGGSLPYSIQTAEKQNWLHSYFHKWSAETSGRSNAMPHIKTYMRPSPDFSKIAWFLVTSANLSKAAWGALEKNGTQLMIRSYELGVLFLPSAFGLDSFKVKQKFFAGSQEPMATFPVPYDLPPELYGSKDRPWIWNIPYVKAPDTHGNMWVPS
Outline: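 Recombinant E. coli-expressed Tdp1 (1 nM final) was preincubated with compounds 15 min at room temperature, then reacted 5 min with 15 nM 5'-biotin/3'-phosphotyrosine-FITC DNA substrate; cleavage read as loss of AlphaScreen signal (10 ug/ml beads, 10 min).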

[9] = target: Rap guanine nucleotide exchange factor 3 (Homo sapiens) (UniProt O95398); assay: Counterscreen qHTS for agonist of cAMP-regulated guanine nucleotide exchange factor 3 (EPAC1) (AID 1645889); further: nearly all actives have a fitted effect of over 40% in size
Outline: as §1

[10] = target: Rap guanine nucleotide exchange factor 4 (Homo sapiens) (UniProt Q8WZA2); assay: Confirmatory qHTS for agonist of cAMP-regulated guanine nucleotide exchange factor 4 (EPAC2) (AID 1645884);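 further: nucleotide exchange releases bodipy-GDP from Rap1 and this lowers its fluorescence; nearly all actives have a fitted effect of over 65% in size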
[11] = Counterscreen for APE1 Inhibitors: Fluorescent Dye Displacement Validation Assay (AID 1707)
Outline: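 Thiazole Orange (250 nM) bound to 50 nM TAMRA-labelled dsDNA with tetrahydrofuran abasic site; displacement by DNA-binding compounds lowers fluorescence. Buffer 50 mM Tris-HCl pH 7.5, 50 mM NaCl, 2 mM MgCl2, 0.01% Tween-20; endpoint read at 480/540 nm.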

[12] = qHTS for differential inhibitors of proliferation of Plasmodium falciparum line 7G8 (AID 1815);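 further: potency means the concentration at half of the fitted maximal effect; parasite growth measured after three days of incubation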
[13] = qHTS for differential inhibitors of proliferation of Plasmodium falciparum line GB4 (AID 1816); conditions: Potency: Plasmodium falciparum GB4 proliferation inhibition;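 further: potency means the concentration at half of the fitted maximal effect; parasite growth measured after 72 h incubation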
[14] = qHTS for differential inhibitors of proliferation of Plasmodium falciparum line 3D7 (AID 1876); further: potency means the concentration at half of the fitted maximal effect
[15] = qHTS for differential inhibitors of proliferation of Plasmodium falciparum line D10 (AID 1877);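 further: potency means the concentration at half of the fitted maximal effect; parasites grown with compound for 72 h before DNA staining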
[16] = qHTS for differential inhibitors of proliferation of Plasmodium falciparum line Dd2 (AID 1882); conditions: Potency: Plasmodium falciparum Dd2 proliferation inhibition; further: potency means the concentration at half of the fitted maximal effect; nearly all actives have a fitted effect of over 65% in size
Outline: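 SYBR Green I DNA fluorescence read-out, ex 485/em 535 nm. Signals were normalized to 0.29 uM artemisinin and DMSO wells, then corrected using vehicle-only plates flanking each stack. Parasite growth ran 72 h in erythrocytes before lysis.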

[17] = qHTS for differential inhibitors of proliferation of Plasmodium falciparum line W2 (AID 1883); conditions: Potency: Plasmodium falciparum W2 proliferation inhibition;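 further: potency means the concentration at half of the fitted maximal effect; parasites grown with compound for 72 h before lysis and staining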
[18] = qHTS for differential inhibitors of proliferation of Plasmodium falciparum line HB3 (AID 1886); conditions: Potency: Plasmodium falciparum HB3 proliferation inhibition;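 further: potency means the concentration at half of the fitted maximal effect; parasites grown with compound for 72 h before SYBR Green readout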
[19] = NCATS anti-infectives library activity on HEK293 viability as a counter-qHTS vs the C. elegans viability qHTS (AID 1745854)
Outline: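 HEK293 cells, 1500 per well, exposed 24 hr at 37C in 5% CO2 to compounds in a 1:5 titration, up to 41.7 uM final. Viability read as CellTiter-Glo luminescence after 10 min at room temperature.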

## COc1ccc(-n2nnnc2C(c2cccs2)N2CCC(n3c(=O)[nH]c4ccccc43)CC2)cc1 (stereo not drawn)
[1]
  Potency: inactive
[2]
  Potency: inactive
[3]
  outcome: inactive

## CNC1CCc2ccccc21 (stereo not drawn)
[4]
  activity: -8.85%
[5]
  activity change, negative = inhibition: 9.32% [at 114 µM]
[6]
  activity: -95.4%
[7]
  activity: -50.7%

## CN1CCN2c3ccc(N)cc3CC3(C(=O)NC(=O)NC3=O)C2C1 (stereo not drawn)
[8]
  Potency: 14100 nM (active)
[1]
  Potency: inactive
[2]
  Potency: inactive
[9]
  Potency: inactive

## CC[C@H]1CN2CC[C@H]1C[C@@H]2CNCc1ccc(-c2ccccc2)cc1
[4]
  activity: 3.75%
[5]
  activity change, negative = inhibition: 4.44%
[6]
  activity: 4.25%
[7]
  activity: -4.01%

## CCOC(=O)[C@]12Cc3cc(Cl)ccc3[C@H]1N(CC(=O)OC)C(=O)c1ccccc12
[1]
  Potency: inactive
[10]
  Potency: inactive
[3]
  outcome: inactive
[9]
  Potency: inactive

## C[C@]12C=CC(=O)C=C1CCC1C2=CC[C@]2(C)[C@@H](C(=O)CN3CCN(c4cc(N5CCCC5)nc(N5CCCC5)n4)CC3)CC[C@@H]12 (stereo partly drawn)
[11]
  outcome: inactive
[12]
  Potency: 1120 nM (active)
[13]
  Potency: 1260 nM (active)
[14]
  Potency: 794 nM (active)
[15]
  Potency: 1580 nM (active)
[16]
  Potency: 10000 nM (active)
[17]
  Potency: 794 nM (active)
[18]
  Potency: 1410 nM (active)

## O=[N+]([O-])c1ccc(N(CCO)CCO)c2c1no[n+]2[O-]
[1]
  Potency: inactive
[10]
  Potency: inactive
[3]
  outcome: inactive
[9]
  Potency: inactive

## CCCC(=O)O[C@H]1CN2CC[C@H](O)[C@@H]2[C@@H](O)[C@@H]1O
[19]
  Potency: inactive

## CC(C)=CCC[C@](C)(O)[C@H]1CC[C@@]2(C)[C@H]1[C@@H](O)CC1[C@@]3(C)CC[C@@H](O[C@@H]4O[C@H](CO)[C@@H](O)[C@H](O)[C@H]4O)C(C)(C)C3CC[C@]12C (stereo partly drawn)
[19]
  Potency: inactive
